{"source": "PubChem BioAssay (NCI)", "note": "Compounds without any hit were thinned out: in the full panel of roughly 83,000, 20% have a hit.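 Plates (96-well) were seeded with cells, treated with compound at one concentration, and incubated for 48 hours before percent growth was determined.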 Activity calls are given as the source filed them. How the source made its calls: active means growth percent below 10; inactive means the rest."}
{"tested_on": "HCT-116 colon", "experiment": "NCI-60 one-dose screen, 48 h (100 = growth as untreated, 0 = no growth, -100 = all killed)", "conditions": "10 µM"}
{"smiles": "CCN1CCN(c2ccc(NC(=O)Nc3ccc(-c4cc(C(=O)NC(C)C)c5ncccc5n4)cc3)cc2C(F)(F)F)CC1", "growth": "-94% (active)"}
{"smiles": "COc1ccc(OC)c(/C=N/NC(=O)c2ccc3nc(-c4ccc(Cl)cc4)[nH]c3c2)c1", "growth": "56.9% (inactive)"}
{"smiles": "Cc1ccc(-c2cc(-c3cc4ccccc4nc3Cl)[nH]c(=O)n2)cc1", "growth": "-72.8% (active)"}
{"smiles": "CN1C(=O)N(C)C2SC(N/N=C/c3ccccc3)=NC21", "note": "(stereo unspecified)", "growth": "51.5% (inactive)"}
{"tested_on": "HCC-2998 colon", "experiment": "NCI-60 one-dose screen, 48 h (100 = growth as untreated, 0 = no growth, -100 = all killed)", "conditions": "10 µM"}
{"smiles": "CCN1CCN(Cc2ccc(C(=O)Nc3cccc(-c4cn(-c5ccc6oc(=O)ccc6c5)nn4)c3)cc2C(F)(F)F)CC1", "growth": "-100% (active)"}
{"smiles": "COc1cc2oc(-c3cccc(C(=O)Nc4ccc(Cl)cc4)c3)cc(=O)c2c(OCCNC(=O)CNC(=O)OC(C)(C)C)c1OC", "growth": "102% (inactive)"}
{"smiles": "O=C(NO)c1ccc(CN2CCN(c3nc(-c4ccccc4)c4ccccc4n3)CC2)cc1", "growth": "12.6% (inactive)"}
{"smiles": "COC[C@@H](CC(C)C)N=C1NC(=O)/C(=C/c2ccc3ncsc3c2)N1", "growth": "15.5% (inactive)"}
{"smiles": "O=C(/C=C/Nc1ccc(F)cc1F)c1ccc2c(c1)Nc1ccccc1S2", "growth": "79.7% (inactive)"}
{"smiles": "COc1ccc(-c2cc(C(=O)N=Nc3c(O)[nH]c4ccc(F)cc34)c3ccccc3n2)cc1", "growth": "91.1% (inactive)"}
{"smiles": "COc1cc(C2CC(c3ccccc3)=Nc3c(N)nc(N)nc3N2)ccc1Oc1nc(Nc2ccc(F)cc2)nc(N(C)C)n1", "note": "(stereo unspecified)", "growth": "47.7% (inactive)"}
{"smiles": "COc1ccc(-c2cc(C(=O)N=Nc3c(O)[nH]c4ccccc34)c3ccccc3n2)cc1", "growth": "-16.4% (active)"}
{"smiles": "Cc1ccc(CSc2nc(Cl)c(C#N)c(-c3ccc(F)cc3)n2)cc1", "growth": "87.8% (inactive)"}
{"smiles": "O=C(Nc1ccc(I)cc1)Nc1nc2ccc([N+](=O)[O-])cc2s1", "growth": "-95.6% (active)"}
{"smiles": "O=C(Nc1nc2ccccc2s1)c1ccc(Br)cc1", "growth": "78.3% (inactive)"}
{"smiles": "O=c1oc2ccccc2cc1-c1csc(N=Nc2c(O)[nH]c3ccc(Br)cc23)n1", "growth": "96.3% (inactive)"}
{"smiles": "COc1cccc(-c2ccc(/C=N/NC(=O)c3[nH]c4ccc(Br)cc4c3-c3ccccc3)o2)c1", "growth": "11.8% (inactive)"}
{"smiles": "COc1ccc(-c2cc(-c3cc(C(=O)c4ccc(Br)cc4)n4ccc(C)cc34)nc(N)c2C#N)cc1", "growth": "103% (inactive)"}
{"smiles": "CC1(C)[C@@H](NCO)CC[C@]2(C)[C@H]3C(=O)C=C4[C@@H]5C[C@](C)(CO)CC[C@]5(C)CC[C@@]4(C)[C@]3(C)CC[C@@H]12", "growth": "40.8% (inactive)"}
{"smiles": "CO[C@@H]1CSS[C@H]1Cn1nc(-c2ccc(Oc3ccccc3)cc2)c2c(N)ncnc21", "growth": "91.6% (inactive)"}
{"smiles": "CC(=O)Nc1ccc(-c2cn(-c3cccc(C(=O)Nc4ccc(F)c(C(F)(F)F)c4)c3)nn2)cn1", "growth": "62% (inactive)"}
{"smiles": "CC1(c2ccccc2)NC(=O)N(CC(=O)Nc2ccc(C(=O)/C=C/c3ccccc3)cc2)C1=O", "note": "(stereo unspecified)", "growth": "-15.6% (active)"}
{"smiles": "CN(C(=O)c1ccc(C(C)(C)C)cc1)c1sc2c(c1C#N)CCC(=O)C2", "growth": "-4.22% (active)"}
{"smiles": "Nc1nc(-c2ccccc2)cs1", "growth": "74.6% (inactive)"}
{"smiles": "CN1C(=O)N(C)C2SC(N/N=C/c3cccs3)=NC21", "note": "(stereo unspecified)", "growth": "54.2% (inactive)"}
{"smiles": "O=C(CSc1nnc(-c2c[nH]c3ccccc23)n1-c1ccccc1)c1ccccc1", "growth": "83.1% (inactive)"}
{"smiles": "Nc1nc2c(F)c(F)c(F)c(F)c2s1", "growth": "116% (inactive)"}
{"smiles": "CC1=C(c2cc(-c3ccc(Cl)cc3)c(C#N)c(N)n2)C(c2ccccc2)NC(=S)N1", "note": "(stereo unspecified)", "growth": "83.3% (inactive)"}
{"smiles": "Cc1noc2c(Cc3ccc([N+](=O)[O-])cc3)nn(CC(=O)N/N=C/c3ccc(Cl)cc3)c(=O)c12", "growth": "70.7% (inactive)"}
{"smiles": "CN1CCN(Cc2ccc(C(=O)Nc3cccc(Nc4ccc5cc(O)ccc5n4)c3)cc2C(F)(F)F)CC1", "growth": "-97.3% (active)"}
{"smiles": "CN1CCN(c2ccc(C(=O)/C=C/c3ccc(OC(F)F)cc3)cc2)CC1", "growth": "-48.9% (active)"}
{"smiles": "CN1CCN(Cc2ccc(NC(=O)c3cncc(C#Cc4cnc5ccc(N[C@H]6CCOC6)nn45)c3)cc2C(F)(F)F)CC1", "growth": "-96.4% (active)"}
{"smiles": "C/C(=N\\NC(N)=S)c1ccc(Nc2nc(SC(C)C)nc(-c3ccccc3)c2C#N)cc1", "growth": "59.2% (inactive)"}
{"smiles": "COc1ccc2[nH]c(=O)c(CSc3ccc(Nc4nccc(-c5ccc(Cl)cc5)n4)cc3)cc2c1", "growth": "115% (inactive)"}
{"smiles": "CCOc1ccc(/C=N/NC(=O)Cn2nc(Cc3ccc([N+](=O)[O-])cc3)c3onc(C)c3c2=O)cc1", "growth": "29% (inactive)"}
{"smiles": "Brc1ccc(/C=C/c2n(Cc3ccc4ccccc4c3)c3ccccc3[n+]2Cc2ccc3ccccc3c2)cc1", "growth": "-98% (active)"}
{"smiles": "COc1ccc(C2N(c3ccc(Br)cc3)N=C(C(C)=O)N2[C@H]2[C@H](OC(C)=O)O[C@H](COC(C)=O)[C@@H](OC(C)=O)[C@@H]2OC(C)=O)cc1", "note": "(stereo partly specified)", "growth": "75.4% (inactive)"}
{"smiles": "CCN1CCN(c2ccc(NC(=O)Nc3ccc(-c4cc(C(=O)NC(C)C)c5ncccc5n4)cc3)cc2C(F)(F)F)CC1", "growth": "-98.2% (active)"}
{"smiles": "COc1ccc(OC)c(/C=N/NC(=O)c2ccc3nc(-c4ccc(Cl)cc4)[nH]c3c2)c1", "growth": "85.4% (inactive)"}
{"smiles": "Cc1ccc(-c2cc(-c3cc4ccccc4nc3Cl)[nH]c(=O)n2)cc1", "growth": "-1.29% (active)"}
{"smiles": "CN1C(=O)N(C)C2SC(N/N=C/c3ccccc3)=NC21", "note": "(stereo unspecified)", "growth": "81.9% (inactive)"}
